Measured values: PMC4552634, “A New Set of Chemical Starting Points with Plasmodium falciparum Transmission-Blocking Potential for Antimalarial Drug Discovery” (PLoS ONE, 2015)
Where two headings read alike, the source gives them in different places. Hit rate of the full screen: of about 13,000 compounds, about 3,200 (25%) showed an effect of 50% or more. This is one part of the list.

Tested on: P. falciparum stage V gametocytes
Set-up: BacTiter-Glo ATP luminescence viability of purified stage V gametocytes in 384-well plates, per cent inhibition versus DMSO
Settings: 48 h, 5 µM, inhibitor

Row | Structure (SMILES) | % Inhibition [%] | % Inhibition (% Inhibition) [%]
1 | C/C=C/COc1ccc2ccccc2c1CNCCCCCCCCNCc1c(OC/C=C/C)ccc2ccccc12 [TCMDC-137844] | 118.6 | 
2 | O=C(/C=C/c1cccc(F)c1)NC1CCC(CN2CCC(c3c[nH]c4ccccc34)CC2)CC1 (centres unmarked) [TCMDC-139698] |  | 74.99
3 | O=C(O)C(F)(F)F.c1cc(CNCCc2ccncc2)cc(-c2ccc(-c3nc4ccccc4[nH]3)cc2)c1 [TCMDC-132856] | -34.48 | 
4 | O=C(/C=C/c1ccccc1O)N1CCC(CCN2CCC(c3c[nH]c4ccccc34)CC2)CC1 [TCMDC-139712] | 101.8 | 
5 | OCCN1CCN(Cc2ccc(-c3ccc(-c4nc5ccc(F)cc5[nH]4)cc3)cc2)CC1 [TCMDC-133030] | -14.7 | 
6 | NC(N)=NC(=O)Nc1cc(Cl)c(Br)c(Cl)c1 [TCMDC-137507] | -11.69 | 
7 | CO/C(=C\C=C\c1cc2cc(Cl)c(Cl)cc2[nH]1)C(=O)NCCCN1CCN(c2cccc(OCC(=O)Nc3ccccc3)c2)CC1 [TCMDC-139822] | -45.25 | 
8 | CC(=NNC(=N)N)C(=O)Nc1ccc(Cl)c(Cl)c1 [TCMDC-137564] | -28.53 | 
9 | O=C(N[C@@H](Cc1ccccc1)[C@H](O)CNCCC(F)(F)F)c1cccc(OCC2CC2)c1 [TCMDC-136610] | 48.68 | 
10 | COCCNCc1cccc(-c2ccc(CNC3CCN(Cc4ccccc4)CC3)cc2)c1 [TCMDC-140489] | 85.27 | 
11 | Cc1ccc(/C=C/C(=O)NC2CCC(CN3CCC(c4c[nH]c5ccccc45)CC3)CC2)cc1C (centres unmarked) [TCMDC-139769] |  | 39.49
12 | COC(=O)c1ccc(CN2CCC(N(Cc3cccc(Oc4ccccc4)c3)S(=O)(=O)c3ccc(NC(C)=O)cc3)CC2)cc1 [TCMDC-139500] | -7.518 | 
13 | CSc1nccc(-c2ccc(S(=O)(=O)NC3CCC(CN4CCC(c5c[nH]c6ccccc56)CC4)CC3)s2)n1 (centres unmarked) [TCMDC-131236] |  | 106.4
14 | O=C(/C=C/c1ccc(Cl)cc1)NCCCCCN1CCCC(C(=O)Nc2ccc(Cl)c(Cl)c2)C1 (centres unmarked) [TCMDC-136125] | -14.11 | 
15 | COc1ccc(C2C(C(=O)Nc3cc(Cl)c(OC)cc3OC)c3ccccc3C(=O)N2C)cc1 (centres unmarked) [TCMDC-123596] | 80.19 | 
16 | O=C(c1ccc(-c2ccc(-c3nc4cc(C(F)(F)F)ccc4[nH]3)s2)cc1)N1CCN(CCc2ccccc2)CC1 [TCMDC-132482] | 3.451 | 
17 | Cc1cc(N[C@@H](CC(C)C)C(=O)Nc2ccccc2)nc(NCC2CCCCC2)n1 [TCMDC-134921] | -51.59 | 
18 | Cc1[nH]c(C)c(-c2ccc(OCc3cc(C(F)(F)F)cc(C(F)(F)F)c3)nc2)c(=O)c1Cl [TCMDC-135814] | 52.24 | 
19 | CCCCNC(=O)[C@H](CC1CCCCC1)NC(=O)c1ccc(O)c(-c2cccc(C(F)(F)F)c2)c1 [TCMDC-140812] | 31.87 | 
20 | CC(C)CCN1CCC(Oc2ccc(NC(=O)c3ccc(F)cc3)cc2Cl)CC1 [TCMDC-133978] | 33.54 | 
21 | COc1cccc(NC(=O)c2nc(N3CCN(c4ccncc4)CC3)ccc2Cl)c1 [TCMDC-135104] | 27.68 | 
22 | O=C(Nc1cccc(CN2CCN(Cc3ccc(O)cc3)CC2)c1)c1cccc(C(F)(F)F)c1 [TCMDC-141885] | -19.52 | 
23 | O=C(/C=C/c1ccc([N+](=O)[O-])cc1)N1CCC(CCN2CCC(c3c[nH]c4ccccc34)CC2)CC1 [TCMDC-139940] | -27.66 | 
24 | CC(C)(C)c1ccc(CN2CCC(CNC(=O)c3cc(-c4ccccc4Cl)cs3)C2)cc1 (centres unmarked) [TCMDC-134445] | 95.91 | 

Row | Structure (SMILES) | % Inhibition [%] | % Inhibition (% Inhibition) [%]
25 | O=C(Nc1ccccc1-c1nc2ccccc2s1)C(Cl)(Cl)Cl [TCMDC-123676] | 7.005 | 
26 | Oc1ccc(CCNc2nc(NCc3cccc(OCc4cccc(F)c4)c3)nc(N3CCNCC3)n2)cc1 [TCMDC-133812] | -36.91 | 
27 | C[C@H](NC(=O)C1CCCC1)C(=O)Nc1ccc(-c2ccc(-c3nc4ccc(C(F)(F)F)cc4[nH]3)cc2)cc1 [TCMDC-137052] | -25.16 | 
28 | COc1cccc(CNC[C@@H](O)[C@H](Cc2ccccc2)NC(=O)c2cc(NC(C)C)cc(N3CCCCS3(=O)=O)c2)c1 [TCMDC-135205] | 28.03 | 
29 | Cl.Oc1ccc(Nc2nc(NCC3CCCO3)c3ccccc3n2)cc1 (centres unmarked) [TCMDC-123730] | 79.07 | 
30 | COc1ccc(-c2ccccc2OCCCNc2nc(NCCc3ccc(O)cc3)nc(N3CCNCC3)n2)cc1 [TCMDC-134136] | 51.13 | 
31 | NC(=O)c1ccc(C(=O)Nc2cccc(-c3csc(-c4nc5ccccc5[nH]4)c3)c2)cc1 [TCMDC-132400] | -14.2 | 
32 | O=C(Nc1ccc(N2CCCCC2)c(Cl)c1)c1ccc(Br)o1 [TCMDC-124350] | 9.025 | 
33 | CCOc1ccc2c(c1)OC(c1ccccc1)(C(F)(F)F)NC2=O (stereo not drawn) [TCMDC-123632] | 18.25 | 
34 | O=C(Cc1cnc[nH]1)Nc1cccc(-c2ccc(-c3nc4ccccc4[nH]3)cc2)c1 [TCMDC-136947] | 6.174 | 
35 | O=C(Cc1ccccc1)NC(CCN1CCC(NC(=O)c2ccc(Cl)cc2)CC1)c1ccc(Cl)c(Cl)c1 (centres unmarked) [TCMDC-141709] | -3.295 | 
36 | CCCNCc1ccc(-c2ccc(CN(CCOC)C(=O)c3cnc(C)cn3)cc2)nc1 [TCMDC-141534] | 98.71 | 
37 | CCOC(=O)c1cc(C(=O)NCCCCN2CCC(c3ccc4c(c3OC)CCCC4)CC2)ccc1-c1ccc(C(F)(F)F)cc1 [TCMDC-138739] | 73.05 | 
38 | CN(Cc1cccc(O)c1)C1CCCN(c2cc(NC(=O)c3ccc(F)cc3)ccn2)C1 (stereo not drawn) [TCMDC-134960] | -31.52 | 
39 | CSc1nccc(-c2ccc(S(=O)(=O)NC3CCC(CN4CCC(c5c[nH]c6ccccc56)CC4)CC3)s2)n1 (centres unmarked) [TCMDC-131237] |  | 110.6
40 | COc1cc(Cc2cnc(N)nc2N)cc(OC(C)C)c1OC [TCMDC-137645] | -10.21 | 
41 | Oc1c(CN2CCC(Cc3ccccc3)CC2)cc(Cl)c2cccnc12 [TCMDC-124594] | 97.81 | 
42 | O=C(/C=C/c1cccc(F)c1)NC1CCC(CN2CCC(c3c[nH]c4ccccc34)CC2)CC1 (centres unmarked) [TCMDC-139713] |  | 90.71
43 | CCCCN(Cc1cc(Cl)c(OC)c(OC)c1)c1ccc(C(O)(C(F)(F)F)C(F)(F)F)cc1 [TCMDC-135446] | 54.26 | 
44 | CCc1ccc(OCCCON2C(N)=NC(N)=NC2(C)C)cc1 [TCMDC-131321] | 2.956 | 
45 | N#Cc1c(Cl)cccc1Oc1ccc(S(=O)(=O)NC2CCC(CN3CCC(c4c[nH]c5ccccc45)CC3)CC2)cc1 (centres unmarked) [TCMDC-140175] |  | 1.176
46 | CCCc1ccc(C(=O)N2C(c3nccs3)C(C(N)=O)CC2(CC(C)C)C(=O)O)cc1 (centres unmarked) [TCMDC-138717] | -10.33 | 
47 | N#Cc1ccc(N2CCN(Cc3ccc(-c4ccc(-c5nc6cc(C(F)(F)F)ccc6[nH]5)s4)cc3)CC2)nc1.O=C(O)C(F)(F)F [TCMDC-133110] | -11.35 | 
48 | O=C(N[C@@H](CC1CCCCC1)C(=O)NCCN1CCCC1)c1ccc(O)c(-c2ccc(Cl)c(Cl)c2)c1 [TCMDC-140830] | 4.598 | 

Row | Structure (SMILES) | % Inhibition [%] | % Inhibition (% Inhibition) [%]
49 | O=C(/C=C/c1ccc(Cl)c(Cl)c1)NC1CCN(Cc2cccc(O)c2)CC1 [TCMDC-141738] | -9.136 | 
50 | CCn1c(CN2CCC(C)CC2)nc2cc(NC(=O)c3cccs3)ccc21 [TCMDC-124730] | -26.92 | 
51 | C=CCN1C(=O)CN(S(=O)(=O)c2ccc(-n3nc(C)cc3C)cc2)C1=S [TCMDC-131799] | -1.195 | 
52 | COc1ccc(C(=O)C2CCN(CCCCNC(=O)c3ccc(NC(=O)c4ccc(Cl)cc4)cc3)CC2)c(OC)c1 [TCMDC-138625] | -32.94 | 
53 | O=C(Nc1cccc(CN2CCN(C(=O)c3ccccc3)CC2)c1)c1ccco1 [TCMDC-136321] | -15.6 | 
54 | CC(C)Sc1nc2c(c(=O)n1CCc1ccccc1)C1(CCCC1)Cc1ccccc1-2 [TCMDC-123891] | -12.92 | 
55 | COc1ccc2ncc(C#N)c(CCN3C[C@H](CNCc4ccccc4)[C@H](O)C3)c2n1 [TCMDC-136369] | 48.08 | 
56 | O=C(NCCN1CCCC1)c1cccc(-c2ccc(-c3nc4ccccc4[nH]3)cc2)c1 [TCMDC-132324] | -2.761 | 
57 | O=C(Nc1cccc(-c2ccc(CN3CCNCC3)cc2)c1)c1cccc(Cl)c1 [TCMDC-132640] | -31.19 | 
58 | CCOc1ccc2nccc([C@@H](O)[C@@H]3C[C@@H]4CCN3C[C@@H]4CC)c2c1 [TCMDC-123483] |  | -64.91
59 | COc1ccc2nc(C)cc(NN=Cc3cccc(Cl)c3)c2c1 [TCMDC-142077] | 106.6 | 
60 | Cc1ccc2c(Cc3cnc(N)nc3N)cc(C)c(N)c2n1 [TCMDC-137878] | -11.15 | 
61 | Cc1cnc(C[S+]([O-])c2nc3ccc(C(F)(F)F)cc3[nH]2)cc1OCc1ccccc1 (stereo not drawn) [TCMDC-131542] | 10.44 | 
62 | CCc1c(C)nc2nc(Cc3cccc(F)c3)nn2c1N1CCN(c2ccccn2)CC1 [TCMDC-124593] | 5.465 | 
63 | CCCCN(CCCC)C(=Nc1cccc(Cl)c1Cl)Nc1ccc(C#N)cc1O [TCMDC-140226] | -14.17 | 
64 | CC(C)CCOc1ccc(NC(=O)c2cccs2)cc1 [TCMDC-125121] | 83.04 | 
65 | CCC(NC[C@@H](O)[C@H](Cc1ccccc1)NC(=O)c1cc(C2CCCC2)cc(N2CCCC2=O)c1)c1cccc(Cl)c1 (stereo partly drawn) [TCMDC-135265] | 4.239 | 
66 | C#CCNCc1ccc(-c2cccc(-c3nc4c(C)cccc4[nH]3)c2)cc1 [TCMDC-132804] | -34.44 | 
67 | COc1ccc(S(=O)(=O)N(c2cc(Br)cc3c2OCC3)S(=O)(=O)c2ccc(OC)c(N3CCN(C)CC3)c2)cc1N1CCN(C)CC1 [TCMDC-139809] | 54.84 | 
68 | CN(C)c1cc(N/N=C/c2cc(Cl)ccc2O)nc(N(C)C)n1 [TCMDC-125812] | -69.18 | 
69 | COc1ccc(CNC2CCN(c3ccc(NC(=O)c4cccc(Cl)c4)cc3)CC2)cc1OC [TCMDC-124658] | -12.9 | 
70 | O=c1cc(NCCCNCc2ccc(C(F)(F)F)s2)[nH]c2ccccc12 [TCMDC-140767] | -70.92 | 
71 | Cc1cc(NC2CCN(CC3CCCCC3)CC2)nc(Nc2ccccc2Cl)n1 [TCMDC-137017] | -7.805 | 
